Only some compounds are listed: those with a hit (about 2.4% of all), similar ones and a draw of the others.
Cruzain inh Det – inhibitors of Trypanosoma cruzi cruzain with detergent; purified cruzain, Z-FR-AMC fluorescence, 0.01% Triton; Potency, µM, hits mostly inhibitors; P25779; 200,000 compounds, 0.43% hits; further: nearly all actives have a fitted effect of over 40% in size
Target sequence (P25779 123-467 limits assumed): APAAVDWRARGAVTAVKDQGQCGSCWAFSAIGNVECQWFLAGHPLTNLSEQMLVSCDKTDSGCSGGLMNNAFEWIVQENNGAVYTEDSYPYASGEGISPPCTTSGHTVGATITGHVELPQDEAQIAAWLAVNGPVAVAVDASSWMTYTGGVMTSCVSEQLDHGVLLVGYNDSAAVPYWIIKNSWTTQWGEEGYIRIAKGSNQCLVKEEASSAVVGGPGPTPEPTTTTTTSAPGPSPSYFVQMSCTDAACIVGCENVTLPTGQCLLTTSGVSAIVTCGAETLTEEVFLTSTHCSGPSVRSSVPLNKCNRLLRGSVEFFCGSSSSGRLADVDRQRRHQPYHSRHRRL
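Z-FR-AMC hydrolysis (2 uM substrate) by cruzain (1.5 nM) monitored kinetically at ex 360/em 450 nm after 15 min room-temperature compound exposure; 0.01% Triton X-100, pH 5.5, 5 mM DTT.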
Cruzain inh noDet – blocks cruzain activity in detergent-free assay; purified cruzain, Z-FR-AMC fluorescence, no detergent; Potency, µM, actives largely listed as inhibitors; 200,000 compounds, 2.3% hits; further: nearly all actives have a fitted effect of over 40% in size
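Purified cruzain at 1.5 nM, pre-incubated 15 min with compound at room temperature in 100 mM sodium acetate pH 5.5, 5 mM DTT, 0.00005% Triton X-100. Reaction started with 2 uM Z-FR-AMC; AMC fluorescence increase over 60 s gives rate.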
A number is an active result; 0 = inactive; ? = inconclusive. The call rests on the fitted dose curve; in most records, active means well fitted curve in the direction sought with a large enough effect; inconclusive means small, poorly fitted or top-dose-only effect, or another doubt; inactive means no such curve, though single readings can be large; an effect the other way counts as inactive or inconclusive.

SMILES | Cruzain inh Det | Cruzain inh noDet
O=C(NC(=S)Nc1ccc(N2CCOCC2)c(Cl)c1)c1cncc(Br)c1 | 0 | 0
O=C(C/C=N/OCc1c(Cl)cccc1Cl)c1cnc(-c2ccccc2)s1 | 0 | 12.6µM
COc1ccc(CCN2C(=O)c3[nH]nc(-c4ccccc4O)c3C2c2ccc(OC)c(OC)c2)cc1 (stereo not given) | 0 | 0
CCNc1nc(Oc2ccc(OCC(=O)OC)nn2)nc(N2CCOCC2)n1 | 0 | 0
CCc1cccc(C)c1Nc1c(-c2ccccc2)nc2sccn12 | 0 | 0
COc1ccccc1-c1ccc(/C=C2/C=C(CC(C)C)OC2=O)o1 | 0 | 32µM
COc1cccc(-c2nnc3sc(-c4ccccc4)nn23)c1 | 0 | ?
O=C(CSc1ncc2c(n1)-c1ccccc1N(Cc1ccc(F)cc1)S2(=O)=O)c1ccc(Cl)cc1 | 0 | 25µM
CSc1cc(-c2ccccc2)n(Cc2c(Cl)cccc2Cl)c(=O)c1C#N | 0 | 10µM
CN(C)c1ccc(C(CNS(=O)(=O)c2ccccc2)N2CCc3ccccc32)cc1 (stereo not given) | 0 | 16µM
COc1ccc(-c2nc(C)c(CCNC(=O)c3cccs3)s2)cc1 | 0 | 0
CCC1(C)Cc2nc3[nH]c(=S)n(-c4ccc(C)cc4)c(=O)c3cc2CO1 (stereo not given) | 0 | 20µM
CCN(CC)CCOc1ncnc2c1oc1ccccc12 | 0 | 0
COc1ccccc1-n1c(SCC(=O)NC2CCS(=O)(=O)C2)nc2cc([N+](=O)[O-])ccc21 (stereo not given) | 0 | ?
COC(=O)c1sc(-c2ccccc2)cc1NC(=O)c1ccc(F)cc1 | 0 | 10µM
CC(=O)OCC#CCSc1nnc(-c2cccc(Br)c2)o1 | 0 | 0
COc1ccc2c(c1)CC(C(=O)Nc1cccc(C)c1C)CO2 (stereo not given) | 0 | 0
Cc1ccc(C)c(NC(=O)c2nn(C)c3c2CS(=O)(=O)c2ccccc2-3)c1 | 0 | 0
O=C(Cn1c(=O)c2cccn2c2ccccc21)NCCc1ccccc1 | 0 | 16µM
N#Cc1cc(-c2ccc(Cl)cc2)cn(Cc2c(Cl)cccc2Cl)c1=O | 0 | 0
O=C(CSc1ncc2c(n1)-c1ccccc1N(Cc1ccc(Cl)cc1)S2(=O)=O)c1ccc(Cl)cc1 | 0 | 20µM
COc1ccc(Cl)cc1NC(=O)CSc1ncnc2c1oc1ccccc12 | 0 | 16µM
CCN(CC)c1ccc(NC(=O)CN(C)S(=O)(=O)c2cccc3nsnc23)c(C)c1 | 0 | 0
COc1ccccc1NC(=O)Cn1c(=O)n(CCc2ccccc2)c(=O)c2sc3ccccc3c21 | 0 | 0
Cc1cc(C)cc(-n2ccnc2SCC(=O)Nc2cccc3ccccc23)c1 | 0 | 0
SMILES | Cruzain inh Det | Cruzain inh noDet
Cc1ccc(C(=O)c2c(N)c(-c3nc(-c4ccc5c(c4)OCO5)cs3)c3ccccn23)cc1C | 0 | 1.58µM
COc1ccc(NC(=O)CC2C(=O)N(c3ccc(F)cc3)C(=O)N2Cc2ccco2)cc1 (stereo not given) | 0 | 0
CC(C)(C)NC(=O)CSc1nncn1-c1ccccc1 | 0 | 0
Nc1nc(NC(=O)c2cccc(S(=O)(=O)N3CCCCCC3)c2)nc(-c2ccccc2)n1 | 0 | 20µM
O=C1C(C=NCc2ccncc2)=C(O)c2ccccc21 | 0 | 0
COc1ccccc1CNC(=O)c1ccc(-c2nc(CS(=O)(=O)c3ccc(C)cc3)c(C)o2)cc1 | 0 | 0
COc1ccccc1Nc1nc(-c2ccc(F)cc2)c2c(n1)-c1ccccc1OC2 | 0 | 10µM
COc1ccc2cc(S(=O)(=O)c3ccccc3F)c(=O)oc2c1 | ? | 0
COc1cccc(-c2nc(NC3CC3)c3ccccc3n2)c1 | 0 | 0
Cc1cc(C)c(NS(=O)(=O)c2ccc(-c3cnc(C4CC4)o3)cc2)c(C)c1 | 0 | 0
Cc1c(Cl)cccc1N1CC(c2nc3ccccc3n2Cc2ccccc2F)CC1=O (stereo not given) | 0 | 0
C=Cc1ccc(Cn2c(C(=O)O)c(CNCc3ccccc3)c3ccc(OC)cc32)cc1 | 0 | 0
N#C/C(=C\c1cc([N+](=O)[O-])c(N2CCCCC2)cc1N1CCCCC1)c1nn(-c2ccccc2)c(N)c1C#N | 0 | 7.9µM
Cc1ccc(CNC(=O)c2cccc(-n3cnc4cccnc43)c2)cc1 | 0 | 0
NC(=O)c1ccccc1NC(=O)C1CCCN(c2ncnc3onc(-c4ccc(F)cc4)c23)C1 (stereo not given) | 0 | 0
CC(C)n1cc(/C=N/NC(=O)COc2cccc3cccnc23)c2ccccc21 | 0 | ?
Nc1ccc(Nc2ccccc2N)cc1 | 0 | 25µM
O=C(OCC(F)(F)F)[C@H](O)[C@@H](O)C(=O)OCC(F)(F)F | 0 | 0
FC(F)(F)c1cnc(Sc2nnc(-c3cccs3)n2CC2CCCO2)c(Cl)c1 (stereo not given) | 0 | 0
CCOC(=O)c1cccc(NS(=O)(=O)c2cc(Br)cc3c2N(C(=O)C2CC2)CC3)c1 | 0 | 0
Cc1ccc(CNc2nc3ccc(Cl)cc3n3cnnc23)cc1 | 0 | 0
CCOc1ccccc1-n1nnnc1SCC(=O)Nc1cc2oc3ccccc3c2cc1OC | 0 | 7.9µM
CNC(=S)N1N=C(c2ccc(C)cc2)CC1c1ccc(OC)cc1 (stereo not given) | 0 | 0
COC(=O)c1c(-c2ccc(C)cc2)csc1NC(=S)NC(=O)c1cc(OC)cc(OC)c1 | 0 | 3.98µM
Cc1oc2c(cc(NS(=O)(=O)c3ccc(C(C)C)cc3)c3ccccc32)c1C(=O)O | ? | 0
SMILES | Cruzain inh Det | Cruzain inh noDet
Cn1c(=O)c(=O)n(C)c2cc(C(=O)NCc3ccccc3Cl)ccc21 | 0 | 0
S=C(NCc1ccc2c(c1)OCO2)Nc1ccc(-c2nc3ccccc3[nH]2)cc1 | 0 | 20µM
O=c1oc2ccccc2cc1-c1csc(NN=C2CCCCC2)n1 | 0 | 20µM
C=CCC(C)(O)c1cccc(Br)c1 (stereo not given) | 0 | 0
COc1ccc(C(=O)Nc2ccc(-c3nc4ccccc4s3)c(Cl)c2)cc1Cl | 0 | ?
COCCNC(=O)Nc1ccc2nc(-c3cccs3)c(-c3cccs3)nc2c1 | 0 | ?
O=C(Cn1c(=O)n(CCc2c[nH]c3ccccc23)c(=O)c2cccnc21)Nc1ccccc1F | 0 | ?
Cc1nn(S(=O)(=O)c2ccc(C(C)(C)C)cc2)c(C)c1S(=O)(=O)N1CCCCCC1 | 0 | ?
Cc1cccn2c(=O)c(C(=O)N3CCN(c4ccccc4)CC3)cnc12 | 0 | 0
CNC(=S)N/N=C/c1ccc(OCC(=O)Nc2c(C)cc(C)cc2C)c(OC)c1 | 0 | 0
O=C(/C=C\c1ccco1)Nc1nc(-c2ccccc2)cs1 | 0 | 0
O=[N+]([O-])c1ccc(Oc2ccc(-c3cnc4ccccc4n3)cc2[N+](=O)[O-])cc1 | 0 | ?
CC1=Nc2cc(C(=O)NCc3ccco3)ccc2Sc2ccc(C)cc21 | 0 | 0
OCCNc1nc(Nc2ccccc2)nc(Nc2ccccc2)n1 | 0 | 0
O=C(Cn1c(=O)n(Cc2ccc3c(c2)OCO3)c(=O)c2ccc(C(=O)NC3CCCCC3)cc21)Nc1ccccc1F | 0 | 13µM
CCC1=Nc2cc(C(=O)NCc3ccccc3OC)ccc2Sc2ccc(Cl)cc21 | 0 | 32µM
COc1ccc(C(=O)Nc2ccc3nc(SCC(=O)N4CCc5ccccc54)sc3c2)cc1 | 0 | 0
COc1cc(OC)c(NC(=O)c2nnn(Cc3ccc(C)cc3)c2N)cc1Cl | 0 | 0
CC(=O)c1ccc(NC(=O)CN(C)S(=O)(=O)c2cc3c(cc2Cl)NC(=O)CO3)cc1 | 0 | 0
Cc1c(Cl)cccc1NC(=O)C1CCN(c2nc3ccccc3[nH]2)CC1 | 0 | 0
CCc1ccc(CN(Cc2cn[nH]c2-c2ccc(OC)cc2)C(=O)Nc2ccc(C)c(F)c2)cc1 | 0 | 0
